45 molecules from PubChem BioAssay AID2216 (Broad Institute, 2009) can be followed below.

Screen size: about 300,000 compounds; about 3,300 (1.1%) were called active. Roughly 6% stayed inconclusive and do not appear here. The sample holds actives, similar compounds and a random draw of the others, so the mix is not that of the screen.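 How the source made its calls: active means more than half of the replicate wells show a fall in the fluorescence ratio signal beyond about 16% (limit read from the data, passing the limit was not always enough); inconclusive means exactly half of the replicate wells pass the set limit; inactive means fewer than half of replicates pass the limit.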

The subject of the experiment is Ran GTPase (GTP-bound) - importin-beta complex. Description: inhibitors of RanGTP-importin-beta interaction, primary screen, biochemical, FRET, CFP-Ran, YFP-importin-beta, homogeneous (AID 2216).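 Further: 0% = DMSO wells and 100% = Ran loaded with GDP instead of GTP.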 Conditions: cell-free CFP-Ran/YFP-importin-beta FRET ratio; stronger effect = higher value; concentration not given here.
A word on the inhibition: it is the relative decrease from the control value, in per cent. `CCCCCOc1ccc(CSC2=NCCN2)cc1[N+](=O)[O-]`: the inhibition was -3.18% (inactive).

As for `Cc1onc(-c2c(F)cccc2Cl)c1C(=O)N(C)CC(=O)Nc1cccc(F)c1`, the inhibition is 0.755% (inactive).

Regarding `COc1cc(SC)ccc1C(=O)Nc1nc(C)cs1`, the inhibition was 18.1% (active).

For the molecule `CCCC1OC23CCCCC2C(C#N)(C#N)C1(C#N)C(=N)O3` (stereo not given), the inhibition is 41.6% (active).

As for `CCOc1ccc(C(=O)CCN2CCOCC2)cc1`, the inhibition is 4.03% (inactive).

On to `N#C/C(=C\C1=C(N2CCOCC2)C(=C\c2ccccc2)/CC1)C(=O)Nc1ccccc1F`, for which the inhibition is -3.91% (inactive).

Take `O=C(Nc1cnccn1)c1cccnc1`: the inhibition is 15.8% (active).

Take `CS(=O)(=O)N(CC(O)Cn1c2ccccc2c2ccccc21)c1cccc2ccccc12` (stereo not given): the inhibition is 2.16% (inactive).

Take `CCOC(=O)c1c(NC(=S)Nc2ccccc2C)sc2c1CCC2`: the inhibition is -2.16% (inactive).

Take `COC(=O)C1=C(C)N(C)C(=S)NC1c1ccccc1` (stereo not given): the inhibition is 4.45% (inactive).

Regarding `CCOC(=O)/C(C#N)=C/c1ccc(OCC(=O)Nc2ccccc2)c(OC)c1`, the inhibition is 1.23% (inactive).

For the molecule `COc1ccc(NC(=O)CN(C)C(=O)c2n[nH]c3ccccc23)cc1`, the inhibition was -0.623% (inactive).

As to `COc1ccc(CNC(=O)C2CCCC2)cc1`, the inhibition was -1.07% (inactive).

For the molecule `NC(=O)CCN1CCN(S(=O)(=O)/C=C/c2ccccc2)CC1`, the inhibition is 3.03% (inactive).

Turning to `O=C(c1ccc(NS(=O)(=O)c2ccc3[nH]c(=O)[nH]c3c2)cc1)N1CCCCC1`, the inhibition was 0.81% (inactive).

For `Cc1cc(/C=C2/SC(=O)N(CC(=O)N3CCCC3)C2=O)c(C)n1C`, the inhibition was -0.395% (inactive).

For the molecule `CCCOc1ccc(Cl)cc1Nc1nc(NCCO)nc(N2CCCC2)n1`, the inhibition was -4.43% (inactive).

As to `COC(=O)c1c(-c2ccsc2)oc2ccc(-c3cc(OC)c(OC)c(OC)c3)cc12`, the inhibition is -4.62% (inactive).

On to `O=C(Cc1nc2ccccc2[nH]c1=O)c1ccc(Cl)cc1`, for which the inhibition was 39% (active).

`COc1ccc(CCNC(=O)C(=O)NCC2CCCN2S(=O)(=O)c2cccs2)cc1OC` (stereo not given): the inhibition was -2.95% (inactive).

In the case of `Cc1ccc(S(=O)(=O)CCC(=O)OCC(=O)N(C)C2CCS(=O)(=O)C2)cc1` (stereo not given), the inhibition is -1.57% (inactive).

As to `CC(C)N1CCc2c(sc(NC(=O)Cc3ccccc3)c2C#N)C1`, the inhibition is 156% (active).

As for `CC(=O)Oc1ccc2c(C)c(CC(C)O)c(=O)oc2c1` (stereo not given), the inhibition was 10% (inactive).

For `NC(=O)c1c(Nc2nc3c(F)cccc3s2)sc2c1CCCC2`, the inhibition is 154% (active).

In the case of `COc1ccc(C2C3=C(CCCC3=O)N(CC(=O)O)C3=C2C(=O)CCC3)cc1`, the inhibition is 61.1% (active).

For `Cc1cc(C(=O)OC(C)C(=O)NC2CCCCC2C)c(C)o1` (stereo not given), the inhibition was -3.61% (inactive).

Consider `CCc1cccc(C)c1NC(=O)COC(=O)CNC(=O)c1cccs1`, for which the inhibition is 0.115% (inactive).

For the molecule `Clc1cccc(Cl)c1OCCOCCNCc1ccccc1`, the inhibition was 0.589% (inactive).

In the case of `CCOc1ccc2nc(N3CCCN(C(=O)Nc4ccccc4C)CC3)c(C#N)cc2c1`, the inhibition was 119% (active).

In the case of `CC(=O)c1cc(C#N)c(SCC(=O)C(C)(C)C)nc1C`, the inhibition is -3.56% (inactive).

As to `COC(=O)c1ccc(C(=O)OC)c(NC(=S)N2CCCCC2)c1`, the inhibition is 55.3% (active).

With `O=C(NC(Cc1ccccc1)C(=O)N1CCCC(C(F)(F)F)C1)c1ccccc1` (stereo not given), the inhibition was -0.899% (inactive).

Take `Cc1cc(=O)[nH]c(SCc2ccc(Cl)cc2)n1`: the inhibition was 2.35% (inactive).

Regarding `COc1ccc(S(=O)(=O)N2CCCCC2)cc1NC(=O)c1cc([N+](=O)[O-])ccc1N1CCOCC1`, the inhibition was 8.1% (inactive).

Take `COCc1ccc(C(=O)N2CCc3c([nH]c4ccccc34)C2c2ccccn2)s1` (stereo not given): the inhibition is 0.202% (inactive).

As for `COc1ccccc1N(C)S(=O)(=O)c1ccc(Cl)c(C(=O)Nc2ccncc2)c1`, the inhibition was -1.81% (inactive).

Consider `COc1ccc(S(=O)(=O)NCCCc2ccccc2)cc1`, for which the inhibition is -4.52% (inactive).

As to `CCOC(=O)c1cccc(NS(=O)(=O)c2c(C(=O)N3CCCCCC3)c(C)n(C)c2C)c1`, the inhibition is -0.759% (inactive).

As for `COc1ccc(C(=O)CC(=O)c2ccc(C)cc2)c(O)c1`, the inhibition is 2.86% (inactive).

As for `CCn1c2ccccc2c2cc(NC(=O)COC(=O)c3ccccc3Br)ccc21`, the inhibition was -2.01% (inactive).

Turning to `CCC(c1nnc(SCC(=O)NNC(=O)c2ccccc2)n1Cc1ccccc1)N(C)C` (stereo not given), the inhibition was -5.06% (inactive).

Consider `CCOC(=O)N1CCN(C(=O)c2ccc(S(=O)(=O)Nc3cccc(C(F)(F)F)c3)cc2)CC1`, for which the inhibition is -0.937% (inactive).

With `COC(=O)c1ccc(C(=O)OC)c(NC(=S)N2CCN(c3ccc(F)cc3)CC2)c1`, the inhibition was 6.98% (inactive).

With `CC(C)c1ccc(S(=O)(=O)N2CCN(C(=O)CN3C(=O)NC(C)(c4ccccc4)C3=O)CC2)cc1` (stereo not given), the inhibition was 0.837% (inactive).

With `COc1ccc(CCn2c(=N)c(C(=O)NCC3CCCO3)cc3c(=O)n4cccc(C)c4nc32)cc1OC` (stereo not given), the inhibition was 0.0539% (inactive).
